For ten molecules, Potency and outcome results are on record in PubChem BioAssay (Tox21).

A short description of experiment [1]: qHTS assay to identify small molecule agonists of the vitamin D receptor (VDR) signaling pathway - cell viability counter screen (AID 743224). Further: nearly all actives have a fitted effect of over 50% in size. Further: potency means the concentration at half of the fitted maximal effect. Summed up:
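Here cell health was gauged by luminescent ATP detection (CellTiter-Glo, 30 min RT) in VDR-bla cells that had been incubated with test compounds for 16 h at 37C and 5% CO2.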

Experiment [2] is described as follows: qHTS assay to identify small molecule antagonists of the vitamin D receptor (VDR) signaling pathway - cell viability counter screen (AID 743225). Further: nearly all actives have a fitted effect of over 50% in size. Further: potency means the concentration at half of the fitted maximal effect. An outline of the steps: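 Same-well multiplex: following 16 h treatment of HEK 293T cells carrying a UAS-driven beta-lactamase reporter with compound and agonist (3 nM final), and a 2 h FRET substrate step, CellTiter-Glo was added and luminescence read after 30 min.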
In general terms: In qHTS, concentration-response curves come from the screen itself.

Experiment [3] can be described thus: qHTS assay to identify small molecule agonists of the NFkB signaling pathway (AID 1159509; active means well fitted curve in the direction sought with a large enough effect in the signal ratio in the repeat runs, not every such curve was filed as active; the % refers to the signal ratio). Summed up:
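NFkB-bla ME-180 cells with a beta-lactamase reporter under an NF-kB response element were plated overnight, treated with compounds in DMSO for 5 hr at 37 C, then loaded with FRET substrate for 1.5 hr at room temperature.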

Experiment [4] is described as follows: qHTS assay to identify small molecule agonists of the endoplasmic reticulum stress response signaling pathway (AID 1159516; active means well fitted activation curve with a large enough effect in the signal ratio in the repeat runs, not every such curve was filed as active; the % refers to the signal ratio). An outline of the steps:
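Reporter HeLa cells (ESRE-beta-lactamase) underwent 5 hr compound incubation at 37 C and 5% CO2 in quantitative HTS format. Detection followed 2 hr of FRET substrate loading at room temperature.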

The nature of experiment [5]: qHTS assay to identify small molecule agonists of the endoplasmic reticulum stress response signaling pathway - cell viability counter screen (AID 1159517; calls by dose curve;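 further: HeLa cells carrying an ER stress response element beta-lactamase reporter; nearly all actives have a fitted effect of over 50% in size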). An outline of the steps: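 Counter-screen wells were identical to the reporter wells. Cells were plated at 1,500 per well and dosed for 5 hr, then read for luminescence 30 min after CellTiter-Glo addition.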
Experiment [6] in a line: qHTS assay to identify small molecule antagonists of the retinoid-related orphan receptor gamma (ROR-gamma) signaling pathway - cell viability counter screen (AID 1159520). Further: nearly all actives have a fitted effect of over 50% in size. Summed up: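 Tet-on ROR gamma CHO cells were given compounds for 2 hr, then doxycycline hyclate at 1 uM final, and incubated 16 hr at 37 C. Viability was measured as ATP content by CellTiter-Glo luminescence.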

Experiment [7] in a line: qHTS assay to identify small molecule agonists of the AP-1 signaling pathway - cell viability counter screen (AID 1159525; calls by dose curve; further: nearly all actives have a fitted effect of over 55% in size). Summed up: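 AP-1-bla ME-180 cells in Opti-MEM with 0.5% dialyzed FBS, compound exposure 5 h at 37 C in 15-point titration. Viability read in the same wells as ATP content by CellTiter-Glo luminescence, normalised to tetra-n-octylammonium bromide and DMSO controls.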

The nature of experiment [8]: qHTS assay to identify small molecule agonists of the RXR signaling pathway - cell viability counter screen (AID 1159529). Further: nearly all actives have a fitted effect of over 50% in size. Further: potency means the concentration at half of the fitted maximal effect. An outline of the steps:
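Counter screen: CellTiter-Glo luminescence. Cells: RXR-alpha-UAS-bla HEK 293T. Medium: 2% charcoal-stripped FBS. Treatment: 16 h, 37 C. Reagent incubation: 30 min, RT.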

Experiment [9] can be described thus: qHTS assay to identify small molecule antagonists of the retinoid acid receptor (RAR) signaling pathway - cell viability counter screen (AID 1159551). Further: nearly all actives have a fitted effect of over 35% in size. An outline of the steps: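 Seed C3RL4 cells; next day add compound, then retinol to 1 uM final; incubate 6 h at 37 C; add CellTiter-Glo; read luminescence after 30 min at RT.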
A short description of experiment [10]: qHTS assay to identify small molecule antagonists of the retinoic acid receptor (RAR) signaling pathway (AID 1159552; further: nearly all actives have a fitted effect of over 50% in size; further: potency means the concentration at half of the fitted maximal effect). An outline of the steps:
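Antagonism of retinol-induced RARE reporter activity was measured in C3RL4 cells. Exposure to compounds and 1 uM final retinol lasted 6 hr at 37 C, with luminescence as endpoint.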

Experiment [11] in a line: qHTS assay to identify small molecule agonists of the retinoic acid receptor (RAR) signaling pathway (AID 1159553). Further: potency means the concentration at half of the fitted maximal effect. Particulars: C3RL4 RARE luciferase reporter, agonist, 6 h; activation: at 73.3 µM (top of the series). An outline of the steps:
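Activation of retinol signaling was monitored via a RARE luciferase reporter in C3RL4 cells. After 6 hr compound treatment at 37 C, detection reagent was added for 30 min at room temperature before luminescence reading.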

For experiment [12], the target named is Nuclear receptor ROR-gamma (Homo sapiens) (UniProt P51449). Nature of the experiment: qHTS assay to identify small molecule antagonists of the retinoid-related orphan receptor gamma (ROR-gamma) signaling pathway (AID 1159521). An outline of the steps:
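Inducible-expression reporter assay: doxycycline (1 uM final) switched on RORγ in CHO cells bearing a ROR response element-luciferase construct, with test compounds present from 2 h beforehand. Decreased luminescence after 16 h defined antagonist activity.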

The nature of experiment [13]: qHTS assay to identify small molecule agonists of the AP-1 signaling pathway (AID 1159526; calls by dose curve).
Experiment [14] has as its target Retinoic acid receptor RXR-alpha (Homo sapiens) (UniProt P19793). Nature of the experiment: qHTS assay to identify small molecule agonists of the RXR signaling pathway (AID 1159527; calls by dose curve; further: nearly all actives have a fitted effect of over 35% in size). An outline of the steps:
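Compounds in DMSO were added to RXR-alpha-UAS-bla HEK 293T cells kept in 2% charcoal-stripped serum, and incubated 16 hr at 37 C with 5% CO2. Reporter signal came from a 2 hr B/G FRET substrate step.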

A short description of experiment [15]: qHTS assay to identify small molecule agonists of the estrogen related receptor (ERR) signaling pathway (AID 1224820). An outline of the steps: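 ERR reporter cells (NTP line) plated 2,000/well, incubated 6 h at 37 C/5% CO2, then pinned with compounds in DMSO and held 18 h at 37 C. One-Glo added; luminescence read after 30 min at room temperature.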

Inconclusive results are not listed. Active and inactive are the calls of the source. Unless noted, the call rests on the fitted dose curve; in most records, active means well fitted curve in the direction sought with a large enough effect in the repeat runs; inconclusive means weak or mixed curves; inactive means no such curve, though single readings can be large; an effect the other way counts as inactive or inconclusive.

Chain of Retinoic acid receptor RXR-alpha (Homo sapiens) (P19793 whole entry, looked up): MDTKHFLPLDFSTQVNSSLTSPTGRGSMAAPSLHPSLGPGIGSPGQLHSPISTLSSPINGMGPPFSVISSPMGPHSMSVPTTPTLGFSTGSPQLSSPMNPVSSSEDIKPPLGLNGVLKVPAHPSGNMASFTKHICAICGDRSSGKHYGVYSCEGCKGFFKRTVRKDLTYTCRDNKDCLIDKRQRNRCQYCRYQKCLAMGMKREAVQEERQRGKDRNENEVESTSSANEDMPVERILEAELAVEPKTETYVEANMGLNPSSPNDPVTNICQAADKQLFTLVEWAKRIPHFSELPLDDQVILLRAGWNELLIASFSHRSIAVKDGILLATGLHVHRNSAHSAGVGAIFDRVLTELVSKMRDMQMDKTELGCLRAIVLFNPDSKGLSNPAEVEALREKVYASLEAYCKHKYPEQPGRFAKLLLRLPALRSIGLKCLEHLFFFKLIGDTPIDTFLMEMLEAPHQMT

On to `Nc1nnc(-c2ccc([N+](=O)[O-])o2)o1`, for which the Potency entry in experiment [1], in experiment [2], in experiment [3], in experiment [4], in experiment [5] and in experiment [6] was “inactive” throughout. For the same molecule, the Potency result in experiment [7], in experiment [8], in experiment [9], in experiment [10] and in experiment [11] was “inactive” in each case.

Consider `CN1C[C@H](C(=O)N[C@]2(C)O[C@@]3(O)[C@@H]4CCCN4C(=O)[C@H](Cc4ccccc4)N3C2=O)C[C@@H]2c3cccc4[nH]cc(c34)C[C@H]21`, for which, in [1], the Potency was 29.8 µM (active). Also, the Potency result in experiment [3], in [4], in experiment [5], in experiment [12], in [7] and in experiment [13] was “inactive” each time. In addition, the Potency entry in [14], in [9], in experiment [10] and in experiment [11] was “inactive” in each case. Moreover, the molecule was called inactive in experiment [15].

For `CC(=O)NC1(c2cccc(F)c2)CCN(CC[C@@]2(c3ccc(Cl)c(Cl)c3)CN(c3ccccc3)C(=O)CO2)CC1`, the Potency in experiment [1] is 39 µM (active); in experiment [2] it was 43.8 µM (active); in experiment [8] it was 19.6 µM (active); in [10], 43.4 µM (active). The Potency entry in [3], in experiment [4], in experiment [7], in experiment [13], in [9] and in [11] was “inactive” each time.

On to `CCC1CO1` (centres undefined), for which the Potency entry in experiment [1], in experiment [2], in [3], in [4], in [5] and in experiment [6] was “inactive” in each case. For the same molecule, the Potency result in experiment [7], in [13], in experiment [14], in experiment [8], in experiment [9] and in experiment [10] was “inactive” in each case. The Potency entry in experiment [11] is “inactive”.

Regarding `Clc1ccc(Nc2nnc(Cc3ccncc3)c3ccccc23)cc1`, the Potency entry in [3], in experiment [4], in experiment [5], in experiment [7], in [13] and in experiment [9] was “inactive” in each case. Further, the Potency entry in experiment [10] and in [11] was “inactive” throughout.

As to `CC[N+](CC)(CCNC(=O)C(=O)NCC[N+](CC)(CC)Cc1ccccc1Cl)Cc1ccccc1Cl`, the Potency entry in [1], in experiment [2], in experiment [3], in experiment [5], in experiment [6] and in experiment [12] was “inactive” in each case. Further, the Potency result in experiment [7], in experiment [13], in experiment [14], in experiment [8], in experiment [9] and in [10] was “inactive” in each case. Also, the Potency entry in [11] was “inactive”.

On to `C(=C\c1ccccc1)/c1ccccc1`, for which the Potency entry in experiment [1], in experiment [2], in [3], in experiment [4], in [6] and in experiment [7] was “inactive” each time. Also, the Potency result in experiment [13], in experiment [14], in experiment [8], in experiment [9] and in experiment [10] was “inactive” in each case. The Potency in experiment [11] is 8.56 µM (active).

Take `CC(=O)N/N=C/c1ccc([N+](=O)[O-])o1`: the Potency result in experiment [1], in experiment [2], in [3], in experiment [4], in experiment [5] and in experiment [12] was “inactive” in each case. Also, the Potency entry in experiment [13], in experiment [8] and in experiment [9] was “inactive” in each case. Further, the Potency in experiment [10] is 29.8 µM (active).

With `O=C(/C=C/c1ccccc1)OCCc1ccccc1`, the Potency entry in experiment [1], in experiment [2], in experiment [3], in experiment [4], in experiment [5] and in [6] was “inactive” each time. The Potency entry in experiment [7], in experiment [13], in experiment [8], in experiment [9] and in experiment [10] was “inactive” throughout. For the same molecule, the Potency in [11] was 2.73 µM (active).

`CC(C)=CCC/C(C)=C/CC/C(C)=C/CCC(=O)OC/C=C(\C)CCC=C(C)C`: the Potency entry in experiment [1], in [2], in [3], in experiment [5], in [6] and in experiment [12] was “inactive” each time. In addition, the Potency entry in experiment [7], in experiment [13], in experiment [14], in experiment [8], in experiment [9] and in [10] was “inactive” each time. Further, the Potency result in experiment [11] was “inactive”.
